# Rows were chosen to be rich in hits. Some 3% of all compounds tested hit in one or more screens of this group.
# SNCA viab count – cell viability loss counter-screen. HEK-293-SNCA-luc viability, GF-AFC fluorescence, 24 h. Potency, µM (titrated, usually from 57.1 µM), usual class: cytotoxic. hit rate 0.12% among 150,000; also: nearly all actives have a fitted effect of over 30% in size
#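 HEK-293-SNCA-luc cells (1500/well) plated 24 h, then exposed 24 h to a dilution series; GF-AFC added 30 min at 37C, fluorescence 405/540 nm; normalised to medium-only and DMSO wells, Hill fit.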
# KDM5B inh – KDM5B demethylase inhibition; Q9UGL1; KDM5B demethylase, FDH-coupled NADH fluorescence (FDH is formaldehyde dehydrogenase); Potency, µM (highest dose often 57.7 µM), hits mostly inhibitors; hit rate 2.6% among 220,000; AID 1347165; also: nearly all actives have a fitted effect of over 70% in size
#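 Compound dilutions met 200 nM (final) KDM5BΔAP for 10 min at room temperature before substrate addition. The substrate mix held 12.5 µM H3K4me3 with cofactors 25 µM α-ketoglutarate and 50 µM Fe²⁺. NADH signal gain over 30 min defined activity.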
# IP6K1 inh – IP6K1 kinase inhibition. Q92551. IP6K1 kinase, ADP-Glo luminescence, 2 h; stronger effect = lower value. activity change, % (series mostly up to about 58 µM). hit rate 0.81% among 140,000; in the data active = activity change below about -25%
#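 ADP-Glo luminescence measures ADP made by human IP6K1 during a 2 h RT reaction with ATP/IP6 (mix at 1.3 mM/130 uM); top library doses 57.5 and 19.1 uM final.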
# SNCA expr inh – reduces expression of the alpha-synuclein gene. hit rate 0.17% among 140,000. Potency, µM (highest dose often 57.2 µM), hits mostly inhibitors. AID 1671194. HEK-293 SNCA-luciferase knock-in, luminescence, 24 h; also: nearly all actives have a fitted effect of over 45% in size
# Hits are given with their value; i = inactive; ? = inconclusive; nt = no result given. Unless noted, calls follow the shape of the dose curve; as a rule, active = well fitted curve in the direction sought with a large enough effect; inconclusive = small, poorly fitted or top-dose-only effect, or another doubt; inactive = no such curve, though single readings can be large; an effect the other way counts as inactive or inconclusive.
SMILES,SNCA viab count,KDM5B inh,IP6K1 inh,SNCA expr inh
Cc1cc(=O)n2[nH]c(CN(C(=O)c3ccc(F)cc3)c3ccc(Cl)cc3)nc2n1,nt,i,nt,nt
CCn1c(N2CCN(Cc3cc(C)ccc3C)CC2)nc2c1c(=O)[nH]c(=O)n2C,nt,i,nt,nt
COc1cc(CNc2nc(-c3c(C)noc3C)cc3cc(C)oc23)cc(OC)c1,?,31.6µM,i,i
O=C(Nc1cccc(Cl)c1)N(Cc1cccc(O)c1)C1CCC(O)CC1 (stereo not drawn),nt,i,nt,nt
COc1ccc(NC(=O)c2cc3n(n2)CC(c2ccc(Cl)cc2)OC3)cc1Cl (stereo not drawn),i,25.1µM,i,i
CCOC(=O)c1cnc(SCc2nc(-c3ccc(OC)cc3)oc2C)nc1N,nt,i,nt,nt
CN(c1ccccc1)c1ccc2c(n1)CN(Cc1ccc(F)cc1)C(=O)CO2,i,32µM,i,i
Cc1cc(C)cc(Nc2nc(-c3cccnc3)nc3ccccc23)c1,nt,i,nt,nt
COc1ccc2c(C)c(-c3nc(C4CCOC4)no3)oc2c1 (stereo not drawn),i,31.6µM,i,i
COc1ccc(S(=O)(=O)NCC2CCCN(Cc3ccc(-c4ccco4)cc3)C2)cc1 (stereo not drawn),i,28µM,i,i
COCC(=O)N1CCN2C(=O)c3cc(-c4cccc(C(F)(F)F)c4)ccc3NC(=O)[C@H]2C1,i,28.2µM,i,i
Cc1ccc(-c2cn3c(n2)sc2cc(C(=O)NCCCN4CCCCC4)ccc23)cc1,25µM,?,i,?
COc1cc(OC)c(C(=O)N[C@H]2COC[C@H]2Cc2cc(C)no2)cc1OC,i,20µM,i,i
C/C(=N/Nc1ccc(S(N)(=O)=O)cc1[N+](=O)[O-])c1cccc(Br)c1,nt,i,nt,nt
Cc1ccc(F)cc1-c1cccc(CCOc2cnc3c(ccn3CC(=O)O)c2)c1,i,35µM,i,i
Cc1ccc(C2Cn3nnc(-c4noc(-c5cccc(N(C)C)c5)n4)c3CO2)cc1 (stereo not drawn),i,22µM,i,i
O=C1N[C@H](CC(=O)N2CCN(c3ccccn3)CC2)C(=O)Nc2ccccc21,i,28µM,i,i
CC(=O)N1CCN(C(=O)c2cnc(N)nc2-c2ccccc2)CC(O)C1 (stereo not drawn),i,25µM,i,i
COc1ccc(CC(=O)Nc2ccc3n(c2=O)C[C@H]2C[C@@H]3CN(C(=O)Nc3ccc(OC)cc3)C2)cc1,i,i,i,i
COc1cccc(C(=O)NC2CCN(c3nc4ncccc4o3)CC2)c1,?,?,i,i
Cc1cc(OCc2n[nH]c(=S)n2C)cc(C)c1Cl,nt,i,nt,nt
Cc1nn2c(NCCc3ncc[nH]3)cc(-c3ccccc3)nc2c1C,i,31.6µM,i,?
CC(C)(C)CC(=O)Nc1ccc(C(N)=O)c(Cl)c1,nt,i,nt,nt
Cn1ccc2c(C(=O)NCCC(N)=O)nc(-c3cccc(C(F)(F)F)c3)cc21,i,14µM,i,i
Cc1ncnc(N2CCN(C(=O)C3CCN(C(=O)C4CC4)CC3)CC2)c1C,i,i,i,i
SMILES,SNCA viab count,KDM5B inh,IP6K1 inh,SNCA expr inh
O=C(CCc1nc2ccc(Cl)cc2[nH]1)N1CCc2c(nc3cc(-c4ccccc4)[nH]n3c2=O)C1,i,32µM,i,i
COc1ccc(S(=O)(=O)NCc2nc3nc(C)cc(C)n3n2)cc1,i,i,i,i
Cn1ncc2c(C(=O)NC3CC3)cc(-c3cccnc3)nc21,i,89.1µM,i,i
COCCNC(=O)c1cc(NC(=O)C(C)C)cc2nc(C)ccc12,i,25µM,i,i
COc1ccccc1N1CCN(C(=O)c2noc(-c3ccc(C)cc3)n2)CC1,i,i,i,i
CS(=O)(=O)N1CCCC(C(=O)NCCCN2CCCc3ccccc32)CCNC(=O)CC1 (stereo not drawn),i,32µM,i,i
COc1cccc(-c2cc(C3CCN(C(=O)Nc4ccc(F)cc4F)CC3)[nH]n2)c1,i,i,i,i
CCCCN(Cc1ccccc1)c1ccc(NS(=O)(=O)c2ccc(C(C)(C)C)cc2)cc1C(=O)O,nt,i,nt,nt
CC(=O)Nc1cccc(-c2ncc3c(n2)OCCN(CC2CC2)C3=O)c1,i,31.6µM,i,i
O=C(c1nc(-c2cccc(C(F)(F)F)c2)c2cnccn12)N1CCN(c2ncccn2)CC1,i,28µM,i,i
Cc1noc(CN2CCc3nc(-c4ccc(F)cc4F)[nH]c3C2)n1,i,32µM,i,i
COc1ccc(-c2ccc3nnc(CNC(=O)Cc4cccc(F)c4)n3n2)cc1,i,?,i,i
Cc1ccc(NC(=O)N2CCc3c(c4ccccc4n3CC3CC3)C2)cc1,i,22µM,i,i
Cc1c(-c2ccccc2F)[nH]c2ccc(CNC(=O)CC3CCC(=O)N3)cc12 (stereo not drawn),i,32µM,i,i
Cc1ccc(C(=O)NCc2cccnc2Oc2ccccc2F)c(=O)n1C,i,28.2µM,i,i
CCCCCCCCCCOC(=O)C[N+](C)(C)Cc1ccccc1,nt,i,nt,nt
O=C(Nc1ccc(-c2nc3ccccc3o2)cc1)C1CCCC1,nt,i,nt,nt
CCn1c(=O)c2ccnn2c2ccc(C(=O)NCCCOC(C)C)cc21,i,32µM,i,i
COc1ccc(NC(=O)c2cc3c(N4CCSCC4)nc(C)cn3n2)c(OC)c1,i,?,i,i
CC(C)(C)CC(=O)NCC(=O)N1CCN(c2ccccn2)CC1,i,28µM,i,i
COCCN1Cc2ccc(NCc3ccccc3)nc2C(C)(C(=O)NC2CCOCC2)C1 (stereo not drawn),i,11µM,i,i
c1cc(-c2ccnc3nc(C4CCC4)nn23)ccn1,i,28µM,i,i
N#Cc1cccc(-c2cn3c(n2)N(C(=O)c2cccs2)CCC3)c1,i,28µM,i,i
CCOC(=O)c1cccnc1N1C[C@H]2OC(=O)N(Cc3ccccn3)[C@H]2C1,i,28µM,i,i
CC1(C)CC(=O)C2=C(C1)Nc1[nH]n(-c3ccccc3)c(=O)c1C2c1ccc(Cl)cc1 (stereo not drawn),nt,i,nt,nt
SMILES,SNCA viab count,KDM5B inh,IP6K1 inh,SNCA expr inh
Cc1ccc(F)cc1NS(=O)(=O)c1ccc(N2CC(C(=O)O)CC2=O)cc1 (stereo not drawn),nt,i,nt,nt
O=C(O)Cn1ccc2cc(OCCc3cccc(-c4ccccc4F)c3)cnc21,i,32µM,i,i
Cc1ccc(C(O)Cn2ccn3nc(-c4ccc(F)cc4)cc3c2=O)cc1C (stereo not drawn),i,i,i,i
CNC(=O)CCn1ncc2cc(OCc3ccccc3-c3ccccc3OC)ccc21,i,?,i,?
C=CCO[C@@H]1C[C@H]2C(=O)Nc3ccc(-c4ccc(OC)cc4)cc3C(=O)N2C1,i,35.5µM,i,i
CN1CCN(CN2C(=O)C(O)(CC(=O)c3ccc(Br)s3)c3ccccc32)CC1 (stereo not drawn),nt,i,nt,nt
O=C(Nc1ccc(Cl)cc1)c1nc2c(o1)CCN(Cc1nccs1)CC2,i,i,i,i
